Data: PubChem BioAssay AID1209 (Sanford-Burnham Center for Chemical Genomics, 2008)
About 810 (0.43%) of roughly 190,000 compounds were called active. Rule as the data show it: active = inhibition above about 50%; inactive = the rest. The sample as a whole holds a higher share of actives than the screen did.

Target: Mannose-6-phosphate isomerase (Homo sapiens) (UniProt P34949)
Assay: inhibitors of human PMI, primary screen, biochemical, fluorescence intensity, coupled assay (AID 1209);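 also: plate controls were DMSO vehicle for no effect and wells lacking substrate for full effect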
Details: purified PMI enzyme, at 20 µM, hits give high values

Chain of Mannose-6-phosphate isomerase (Homo sapiens) (P34949 whole entry, looked up): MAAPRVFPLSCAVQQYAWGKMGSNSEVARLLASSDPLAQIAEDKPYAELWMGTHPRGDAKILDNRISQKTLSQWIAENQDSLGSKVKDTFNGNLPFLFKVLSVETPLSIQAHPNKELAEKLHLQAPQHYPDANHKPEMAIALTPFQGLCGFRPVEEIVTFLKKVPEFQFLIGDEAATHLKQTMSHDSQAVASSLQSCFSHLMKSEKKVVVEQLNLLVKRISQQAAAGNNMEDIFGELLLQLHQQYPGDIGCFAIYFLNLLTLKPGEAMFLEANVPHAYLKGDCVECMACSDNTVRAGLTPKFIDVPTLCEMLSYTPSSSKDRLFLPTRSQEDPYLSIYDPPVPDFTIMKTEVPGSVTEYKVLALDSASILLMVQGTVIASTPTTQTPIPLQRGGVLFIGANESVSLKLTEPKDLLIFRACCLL

inhibition, active:
COc1cc(CNc2ccc(N3CCCC3)cc2)cc(Cl)c1OC 76.9%
CN1C(=O)C(Cl)(Cl)C(=O)c2ccccc21 77.4%
CC1(C)CC(N2CCCC2)=CC(=[N+]2CCCCCC2)C1 62.8%
N#CC1=C2SCN(Cc3ccco3)CN2C(=O)CC1c1cccc2ccccc12 (stereo unspecified) 55%
Cc1cc(C(=O)N/N=C/c2cccc([N+](=O)[O-])c2O)n[nH]1 52.3%
COCC(=O)N(C)c1nnc(-c2ccccn2)s1 102%
CC(NC(=O)c1sc2cc([N+](=O)[O-])ccc2c1Cl)C(C)(C)C (stereo unspecified) 57.2%
COC(=O)C1=C(C)NC(C)=C(C(=O)OC)C1c1ccccc1[N+](=O)[O-] 83.1%
Cc1oc2c(c1C(=O)c1ccccc1)C(=O)C(=O)c1ccccc1-2 73.6%
Nc1ccc(N2CCCCC2)cc1N1CCCCC1 61.7%
O=C(O)CN1C(=O)/C(=C/c2ccc(SCc3ccccc3)o2)SC1=S 85.2%

inhibition, inactive:
O=C(Nc1cccc(O)c1)c1noc2c1CCCCC2 -1.4%
Cc1cccc(-n2c(=O)c3c4c(sc3n3c(=S)[nH]nc23)CCC4)c1 -0.7%
COc1ccc(C(=O)CNc2ccccc2CO)cc1 -10.5%
NC(=O)c1ccc(C(=O)c2ccc([N+](=O)[O-])cc2)cc1 -7.1%
FC(F)(F)c1cc(-c2ccc(Cl)cc2)nc2ncnn12 -7.2%
Cc1nnc(NC(=O)c2c(-c3ccccc3)noc2C)s1 0.7%
Cc1cc(N/N=C/c2ccc(Cl)cc2Cl)nc(NCc2ccccc2)n1 20.3%
Cc1ccsc1C=C1C(=O)c2ccccc2C1=O 1.2%
Cc1ccc(-n2c(C)n[nH]c2=S)cc1 11.4%
CC1=Nc2cccc3cccc(c23)N1C 25.2%
COc1ccc2c(c1)CC/C2=N\OC(=O)c1ccccc1C -5%
CC(OC(=O)c1ccc2ncsc2c1)C(=O)NCc1ccccc1 (stereo unspecified) 15.5%
Cc1ccc(S(=O)(=O)Nc2ccc(O)c(Sc3ncn[nH]3)c2)cc1 15.2%
CN(C)c1ccc(N=Cc2ccco2)cc1 44.6%
O=C(NC1CCCC1)c1ccc(CS(=O)(=O)c2ccc(Br)cc2)o1 -7%
COC(=O)/C=C1\SC(=NC(=O)c2ccc(C)cc2)NC1=O 3.6%
COc1ccc(OCC(=O)Nc2ncc3c(n2)CC(C)(C)CC3=O)cc1 7.1%
CCN1CCN(C(=O)C(C)Nc2cc(Cl)c(OC)cc2OC)CC1 (stereo unspecified) 26.6%
O=C1SC(SC(=Nc2ccccc2)Nc2ccccc2)C(=O)N1c1ccccc1 (stereo unspecified) -11.6%
O=c1[nH]c2ccc(Cl)cc2c(-c2ccccc2)c1SC(=S)N1CCCCC1 0.2%
Cc1c(C(=O)N2CCN(c3ccccc3F)CC2)sc2ncn(CC(=O)N3CCOCC3)c(=O)c12 -1.6%
CCOc1ccc(NC(=O)NCC2CCN(c3ccc(OC)cc3)C2)cc1 (stereo unspecified) 23.3%
Cc1nnc(N/N=C/c2ccc(-c3ccc(Br)cc3)o2)n1N -11.5%
O=c1cc(-c2ccc(O)cc2)oc2c([C@@H]3O[C@H](CO)[C@@H](O)[C@H](O)[C@H]3O)c(O)c([C@@H]3O[C@H](CO)[C@@H](O)[C@H](O)[C@H]3O)c(O)c12 -0.7%
Cc1ccc(NS(=O)(=O)c2cc(NC(=O)c3ccc4c(c3)NC(=O)CS4)ccc2C)c(C)c1 41.1%
Oc1ccc(Br)cc1C=Nc1ccc2c3c(cccc13)CC2 38.4%
Brc1cccc(-c2n[nH]c(-c3ccccc3)n2)c1 18.9%
CCC1C(=O)N(C)CCc2ccccc21 (stereo unspecified) -5.7%
CCN(CC)S(=O)(=O)c1ccc(OC)c(NC(=O)Cc2cccs2)c1 -11.3%
COC(=O)c1ccccc1NC(=O)c1sc(=S)n(C)c1N -14.8%
COc1ccc(-n2c(N)c(C(=O)NCC3CCCO3)sc2=S)cc1 (stereo unspecified) 6%
COc1ccc(OCc2nnc3n2N=C(c2ccc(OC)cc2)CS3)cc1 -9.9%
Cc1nc(N2CCCCC2)c(C#N)c(C)c1[N+](=O)[O-] 1.3%
CCC(NC(C)C)C(O)c1ccc(O)c2[nH]c(=O)ccc12 (stereo unspecified) 4.3%
COc1cc(OC)cc(C(=O)NC(=S)Nc2cccnc2)c1 13.1%
O=C(COC(=O)CCOc1ccccc1)Nc1ncc(Cl)cc1Cl -1%
CCN(CC)S(=O)(=O)N1CCC(C(=O)NCCN2CCOCC2)CC1 -6.8%
CC(C)(C)NC(=O)Nc1ccc2nccnc2c1 4.4%
CC(C)N1CCC2(CC1)N=C(c1ccc3c(c1)OCO3)CC(c1cc(Cl)ccc1O)N2 (stereo unspecified) 23.4%
Cc1cccc(N2C(=O)CC(SC(=Nc3ccccc3)Nc3ccccc3)C2=O)c1 (stereo unspecified) 15.7%
CN1CCN(C(=O)c2cnn3c(C(F)F)cc(C4CC4)nc23)CC1 9.1%
COC(=O)[C@H](CC(C)C)NC(=O)CCc1nnc(COc2ccccc2)o1 -1.7%
CC(=O)Nc1ccc(C(=S)NCc2ccco2)cc1 9.7%
COc1cc(C(c2sc3nc(C)nn3c2O)N2CCc3ccccc3C2)cc(OC)c1OC (stereo unspecified) 11.5%
O=C(CCN1C(=O)C2CC=CCC2C1=O)N1CCN(c2ccccn2)CC1 (stereo unspecified) -3.3%
Cc1c(NC(=O)c2ccc(C(C)(C)C)cc2)cccc1[N+](=O)[O-] 7.4%
O=C(CCc1ccccc1)Nc1cc(C(=O)O)cc(C(=O)O)c1 -2%
Cc1ccc(P(=O)(CO)c2ccc(C)cc2)cc1 -12%
Cc1ccc(CCNc2ccccc2C)cn1 -6.3%
CC1CCN(C(=O)CCc2nnc(-c3ccccc3)o2)CC1 1.6%
Nc1ccc(S(=O)(=O)NC2(C(F)(F)F)NC(=O)N(c3ccccc3Cl)C2=O)cc1 (stereo unspecified) 3.9%
CCOc1cc(NC(=S)NCCCOC)c(OCC)cc1NC(=O)c1cccs1 17.4%
COc1ccc(F)cc1C(=O)C1CCCN(C(=O)C2=C(C)OCCO2)C1 (stereo unspecified) 5.1%
CC1OC(OCC2OC(Oc3c(-c4ccc(O)cc4)oc4cc(O)cc(O)c4c3=O)C(O)C(O)C2O)C(O)C(O)C1O (stereo unspecified) 4.8%
Cc1cccc(C(=O)NC2CC3CCCC(C2)N3S(=O)(=O)c2ccccc2)c1 (stereo unspecified) 12.2%
